HEK cytotox = kills HEK 293 cells; actives 6.6% (n = 94,000); AID 1345083; Potency, µM (titrated, usually from 115 µM), inactives show at the top dose activity change, negative = cytotoxicity, most hits filed as inhibitors; HEK 293 viability, ATP luminescence (CellTiter-Glo), 48-72 h; further: on the % scale 0 is the no-effect control and ±100 the full control effect; nearly all actives have a fitted effect of over 60% in size
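Cytotoxicity was scored by loss of ATP-coupled luminescence (CellTiter-Glo) in HEK 293 cells. Compound treatment ran 48 or 72 hr at 37 degree Celsius, 5% CO2, 95% humidity.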
hNpr1 antagonist = antagonists of human natriuretic peptide receptor Npr1; P16066; HEK293 hNpr1 GloSensor cGMP, ANP-stimulated luminescence; Potency, µM (highest dose often 46.3 µM), for inactives: at the highest dose activity change, negative = inhibition, usual class: inhibitors; actives 1.6% (n = 76,000); AID 1347048; calls by dose curve; further: on the % scale 0 is the no-effect control and ±100 the full control effect; nearly all actives have a fitted effect of over 60% in size
Target sequence (P16066 whole entry, looked up): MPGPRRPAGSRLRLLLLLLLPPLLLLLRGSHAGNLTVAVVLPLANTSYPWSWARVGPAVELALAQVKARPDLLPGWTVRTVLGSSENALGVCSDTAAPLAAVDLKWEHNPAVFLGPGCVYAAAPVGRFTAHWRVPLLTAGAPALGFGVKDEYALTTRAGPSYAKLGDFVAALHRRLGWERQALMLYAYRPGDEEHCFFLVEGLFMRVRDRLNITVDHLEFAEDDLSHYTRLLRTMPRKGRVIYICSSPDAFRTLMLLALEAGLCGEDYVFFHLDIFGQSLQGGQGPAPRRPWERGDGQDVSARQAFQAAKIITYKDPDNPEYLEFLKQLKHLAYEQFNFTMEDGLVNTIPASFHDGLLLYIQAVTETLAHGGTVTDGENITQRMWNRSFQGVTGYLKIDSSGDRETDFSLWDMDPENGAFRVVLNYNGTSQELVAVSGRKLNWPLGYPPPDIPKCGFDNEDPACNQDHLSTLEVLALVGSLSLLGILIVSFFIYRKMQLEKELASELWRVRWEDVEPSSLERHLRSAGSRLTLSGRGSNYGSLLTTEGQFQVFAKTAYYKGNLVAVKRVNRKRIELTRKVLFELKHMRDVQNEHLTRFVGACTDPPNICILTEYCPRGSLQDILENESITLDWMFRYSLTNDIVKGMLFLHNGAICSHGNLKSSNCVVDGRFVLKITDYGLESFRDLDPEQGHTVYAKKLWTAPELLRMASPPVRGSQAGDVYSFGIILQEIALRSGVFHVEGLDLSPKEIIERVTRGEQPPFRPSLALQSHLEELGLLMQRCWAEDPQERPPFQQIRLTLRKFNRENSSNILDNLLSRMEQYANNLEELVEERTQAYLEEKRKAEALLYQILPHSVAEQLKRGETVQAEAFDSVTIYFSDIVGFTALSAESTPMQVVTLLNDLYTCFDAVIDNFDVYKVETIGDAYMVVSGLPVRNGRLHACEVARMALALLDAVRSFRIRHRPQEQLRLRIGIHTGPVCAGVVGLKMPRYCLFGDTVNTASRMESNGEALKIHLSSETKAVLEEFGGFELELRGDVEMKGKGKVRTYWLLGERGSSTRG
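HEK293 cells stably expressing human Npr1 and cGMP GloSensor pGS-40F, loaded 2 h with 2% GloSensor reagent, given compound 30 min at room temperature. Luminescence read before and 20 min after 0.1 nM hNppA.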
Luciferase inh = blocks purified firefly luciferase enzyme activity; P08659; purified P. pyralis luciferase, luminescence, biochemical; Potency, µM (titrated, usually from 115 µM), usual class: inhibitors; actives 2.5% (n = 76,000); AID 1347043; further: on the % scale 0 is the no-effect control and ±100 the full control effect; nearly all actives have a fitted effect of over 65% in size
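Luminescence read by CCD imaging after purified firefly luciferase (10nM final) was added to substrate buffer holding 10uM D-luciferin and 10uM ATP, pH 7.5, pre-dosed with compound.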
NIH3T3 tox = NIH 3T3 cell cytotoxicity | NIH 3T3 viability, CellTiter-Glo ATP luminescence, 48-72 h | Potency, µM (doses to about 96.7 µM), for inactives: top-dose activity change, negative = cytotoxicity, most hits filed as inhibitors | actives 4.3% (n = 94,000) | AID 1345082; further: on the % scale 0 is the no-effect control and ±100 the full control effect; nearly all actives have a fitted effect of over 55% in size
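Cytotoxicity is measured as loss of cellular ATP: NIH 3T3 cells (400/well) are exposed to compound for 48 or 72 hr at 37 °C, then CellTiter-Glo luminescence is imaged after 10 min at room temperature.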
NPR1 antag cnf = hNpr1 antagonism, confirmation assay | HEK293 hNpr1 cGMP GloSensor luminescence, ANP-stimulated | Potency, µM (highest dose often 57.6 µM), without a hit: at the top dose activity change, negative = inhibition, most hits filed as inhibitors | shares compounds with hNpr1 antagonist | actives 76% (n = 1,400); calls by dose curve; further: nearly all actives have a fitted effect of over 70% in size
NPR2 antag = hNpr2 antagonism, selectivity versus Npr1; shares compounds with hNpr1 antagonist; HEK293 hNpr2 GloSensor cGMP luminescence, CNP-stimulated; Potency, µM (top dose mostly 57.6 µM), for inactives: at the highest dose activity change, negative = inhibition, hits mostly inhibitors; actives 67% (n = 1,400); calls by dose curve; further: nearly all actives have a fitted effect of over 70% in size
FLuc inh counter = inhibits firefly luciferase, false Npr1 antagonist flag. Potency, µM (doses to about 57.6 µM), for the others: at the highest dose activity change, negative = inhibition, usual class: inhibitors. AID 1347047. actives 0.7% (n = 1,400). shares compounds with hNpr1 antagonist. purified FLuc enzyme, luminescence, Km substrate; further: 0% is about no effect
GloSensor ctrl = counter-screen for Npr1 antagonists: GloSensor control cell line. actives 69% (n = 1,400). HEK293 GloSensor cGMP, SNP-stimulated, luminescence. shares compounds with hNpr1 antagonist. Potency, µM (highest dose often 57.6 µM), for inactives: top-dose activity change, negative = inhibition, actives largely listed as inhibitors. AID 1347051; calls by dose curve; further: on the % scale 0 is the no-effect control and ±100 the full control effect; nearly all actives have a fitted effect of over 70% in size
* hit, by the source's call; [ ] = another dose, or the depositor's remark. Shown are actives, neighbours in structure and some others; about 11% of the full set was active somewhere. Unless noted, the call rests on the fitted dose curve; in most records, active means well fitted curve in the direction sought with a large enough effect; inconclusive means small, poorly fitted or top-dose-only effect, or another doubt; inactive means no such curve, though single readings can be large; an effect the other way counts as inactive or inconclusive. Potency means the concentration at half of the fitted maximal effect.

`CCC(CC)c1cc([C@H]2CN3CC[C@H]2C[C@@H]3CNC(=O)COc2ccccc2)nc(-c2ccncc2)n1` gave HEK cytotox 28µM*, hNpr1 antagonist 11µM*, Luciferase inh inactive, NIH3T3 tox 22µM*, NPR1 antag cnf 17µM*, NPR2 antag 17µM*, FLuc inh counter -2% and GloSensor ctrl -9%.
O=C(C1CCCC1)N1[C@H]2CC[C@@H]1c1cnc(-c3ccc(F)cc3)nc1C2 was read as HEK cytotox 16µM*, hNpr1 antagonist 10µM*, Luciferase inh inactive, NIH3T3 tox -11%, NPR1 antag cnf 8.6µM*, NPR2 antag 12µM*, FLuc inh counter -1% and GloSensor ctrl 8.6µM*.
CCn1nccc1C(=O)N1[C@H]2CC[C@@H]1c1cnc(-c3ccc(F)cc3)nc1C2 was read as HEK cytotox inconclusive, hNpr1 antagonist 6.3µM*, Luciferase inh inactive, NIH3T3 tox inconclusive, NPR1 antag cnf 11µM*, NPR2 antag 12µM*, FLuc inh counter 2% and GloSensor ctrl 11µM*.
CN1Cc2ccccc2-n2ccnc2C12CCN(C(=O)Cc1cccs1)CC2 was read as HEK cytotox -17%, hNpr1 antagonist -2%, Luciferase inh inactive and NIH3T3 tox -25%.
Cn1cc(C(=O)N2[C@H]3CC[C@@H]2c2cnc(-c4ccc(F)cc4)nc2C3)cn1 was read as HEK cytotox inconclusive, hNpr1 antagonist 0%, Luciferase inh inactive and NIH3T3 tox -23%.
For O=C(NC[C@H]1C[C@@H]2CCN1C[C@@H]2CN1CCN(c2ccccc2)CC1)Nc1ccsc1 the results were HEK cytotox inconclusive, hNpr1 antagonist -3%, Luciferase inh inactive and NIH3T3 tox inconclusive.
O=C(CC1CCCC1)N1[C@H]2CC[C@@H]1c1cnc(-c3ccc(F)cc3)nc1C2 was read as HEK cytotox inconclusive, hNpr1 antagonist 4µM*, Luciferase inh inactive, NIH3T3 tox -24%, NPR1 antag cnf 4.3µM*, NPR2 antag 6.1µM*, FLuc inh counter -1% and GloSensor ctrl 4.3µM*.
`CC(C)C(=O)N1[C@H]2CC[C@@H]1c1cnc(-c3ccc(F)cc3)nc1C2` gave HEK cytotox inconclusive, hNpr1 antagonist 22µM*, Luciferase inh inactive, NIH3T3 tox -28%, NPR1 antag cnf 19µM*, NPR2 antag 22µM*, FLuc inh counter 1% and GloSensor ctrl 19µM*.
`Cn1cc(CNCC2(CO)C[C@@H](O)[C@@H](O)C2)c2ccccc21` (stereo partly specified) gave HEK cytotox -4%[172 µM], hNpr1 antagonist -3%[70.6 µM], Luciferase inh inactive and NIH3T3 tox 1%[138 µM].
CC(C)CC(=O)N1[C@H]2CC[C@@H]1c1cnc(-c3ccc(F)cc3)nc1C2 was read as HEK cytotox 20µM*, hNpr1 antagonist 13µM*, Luciferase inh inactive, NIH3T3 tox inconclusive, NPR1 antag cnf 24µM*, NPR2 antag 24µM*, FLuc inh counter 3% and GloSensor ctrl 19µM*.
Screening O=C(NCC[C@@H]1C[C@@H]2C=C[C@H]1C2)c1cn(Cc2ccccc2Cl)nn1 returned HEK cytotox -19%, hNpr1 antagonist 0%, Luciferase inh inactive and NIH3T3 tox -24%.
Screening COCCOCC(=O)N1[C@H]2CC[C@@H]1c1cnc(-c3ccc(F)cc3)nc1C2 returned HEK cytotox -15%, hNpr1 antagonist -10%, Luciferase inh inactive and NIH3T3 tox inconclusive.
For O=C(c1ccsc1)N1[C@H]2CC[C@@H]1c1cnc(-c3ccc(F)cc3)nc1C2 the results were HEK cytotox 40µM*, hNpr1 antagonist 8.9µM*, Luciferase inh inactive, NIH3T3 tox -37%, NPR1 antag cnf 14µM*, NPR2 antag 11µM*, FLuc inh counter -2% and GloSensor ctrl 12µM*.
`COc1cc2c(cc1Oc1cccc(N(C)C)c1)NC(=O)C21CCN(Cc2ccccc2)CC1` gave HEK cytotox 28µM*, hNpr1 antagonist 11µM*, Luciferase inh inactive, NIH3T3 tox 25µM*, NPR1 antag cnf 17µM*, NPR2 antag 19µM*, FLuc inh counter -2% and GloSensor ctrl 9.7µM*.
`CCn1ccc(C(=O)N2[C@H]3CC[C@@H]2c2cnc(-c4ccc(F)cc4)nc2C3)n1` gave HEK cytotox inconclusive, hNpr1 antagonist -14%, Luciferase inh inactive and NIH3T3 tox -27%.
CN(CCc1ccccn1)C[C@H]1CN2CC[C@H]1C[C@@H]2CNC(=O)c1ccc(C(F)(F)F)cc1 was read as HEK cytotox inconclusive, hNpr1 antagonist -2%, Luciferase inh inactive and NIH3T3 tox inconclusive.
O=C(Cc1ccccc1)N1Cc2ccccc2CC2(CCCN2Cc2ccncc2)C1 (stereo unspecified) was read as HEK cytotox inconclusive and NIH3T3 tox -18%.
Screening COc1ccccc1C(=O)N1[C@H]2CC[C@@H]1c1cnc(-c3ccc(F)cc3)nc1C2 returned HEK cytotox inconclusive, hNpr1 antagonist 8.9µM*, Luciferase inh inactive, NIH3T3 tox inconclusive, NPR1 antag cnf 17µM*, NPR2 antag 15µM*, FLuc inh counter 0% and GloSensor ctrl 12µM*.

From PubChem
